{"source": "PubChem BioAssay AID651664", "about": "(NMMLSC, 2012)", "note": "Among all 1,800 compounds or so, fewer than 10 were called active. A selection follows. Unmarked numbers belong to inactive results.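 Rule for the calls: active = inhibition of granule release above a set limit; inactive = the rest.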"}
{"assay": "LAMP-1 surface externalization blockers in TALL-104 cells – cell-based, flow cytometry, validation set (AID 651664)", "details": "TALL-104 LAMP-1 externalization, at 15.2 µM, stronger effect = higher value, stimulated with thapsigargin and PMA"}
{"smiles": "Cc1snc(S(=O)(=O)/C(C#N)=N/Nc2cccc(C(F)(F)F)c2)c1C#N", "inhibition": "5.6%"}
{"smiles": "CCOc1ccc(CN(CCO)CCO)cc1[N+](=O)[O-]", "inhibition": "-2.2%"}
{"smiles": "COC(=O)C1=CN(CCCN2CCCC2=O)C=C(C(=O)OC)C1c1ccccc1C(F)(F)F", "inhibition": "3.5%"}
{"smiles": "COc1ccc(-c2cn[nH]c2N)cc1OC", "inhibition": "2.5%"}
{"smiles": "Cn1c(CN2CCCC2)nc2cc(NS(=O)(=O)c3ccc(Cl)cc3)ccc21", "inhibition": "-3.8%"}
{"smiles": "c1nnnn1C12CC3CC(CC(C3)C1)C2", "inhibition": "3.1%"}
{"smiles": "COC(=O)CSc1ncnc2c1cnn2Cc1ccccc1", "inhibition": "-0.5%"}
{"smiles": "CN1CCN(C(=O)c2ccc3c(c2)NC(=O)C(N2CCOCC2)S3)CC1", "note": "(configuration not stated)", "inhibition": "3.1%"}
{"smiles": "CCOC(=O)c1ccc(N2C(=O)CC(C3CCCO3)C2=O)cc1", "note": "(configuration not stated)", "inhibition": "3.6%"}
{"smiles": "COc1ccc(NC(=O)CSc2c(C)nn(-c3nnc(C)c(=O)[nH]3)c2C)cc1", "inhibition": "0.5%"}
{"smiles": "O=C(CSc1nnc(CNc2ccc(F)cc2)n1-c1ccccc1)N1CCOCC1", "inhibition": "-4.6%"}
{"smiles": "CCOc1ccccc1NC(=O)c1ccc(S(=O)(=O)N2CCOCC2)cc1", "inhibition": "-1.3%"}
{"smiles": "COc1cc(N)cc(NC(=O)c2ccncc2)c1", "inhibition": "-0.4%"}
{"smiles": "Cc1oc2nc(SCCCC(=O)NCCO)nc(N)c2c1C", "inhibition": "2.7%"}
{"smiles": "O=C(c1ccc(S(=O)(=O)N2CCCCCC2)cc1)N1CCC(CN2C(=O)c3cccc4cccc(c34)C2=O)CC1", "inhibition": "0.6%"}
{"smiles": "CCOC1(OCC)N=C(N)C2(C#N)C(c3cccc(C)c3)C12C#N", "note": "(configuration not stated)", "inhibition": "-0.4%"}
{"smiles": "Oc1ccccc1N=Nc1nc(-c2ccccc2)c(-c2ccccc2)[nH]1", "inhibition": "-2.4%"}
{"smiles": "Cc1ccc(NC(=O)/C(=C\\C=C\\c2ccccc2)NC(=O)c2ccccc2)cc1", "inhibition": "-0.3%"}
{"smiles": "O=c1[nH]c2c(s1)C(c1ccccc1)C1C3CCC(C3)C1S2", "note": "(configuration not stated)", "inhibition": "0.8%"}
{"smiles": "Nc1c(C(=O)NCC2CCCO2)sc(=S)n1-c1ccccc1", "note": "(configuration not stated)", "inhibition": "0.7%"}
{"smiles": "O=C(CSc1ncnc2c1cnn2Cc1ccccc1)Nc1ccc2c(c1)OCCO2", "inhibition": "0.3%"}
{"smiles": "COC(=O)CN1C(=O)C(O)(CC(=O)c2ccc(C)o2)c2ccccc21", "note": "(configuration not stated)", "inhibition": "-1.9%"}
{"smiles": "O=c1[nH]n(-c2ncnc3c2cnn3-c2ccccc2)c(=O)c2ccccc12", "inhibition": "-0.6%"}
{"smiles": "Clc1ccccc1C1SCC2Nc3ccccc3CN21", "note": "(configuration not stated)", "inhibition": "0.1%"}
{"smiles": "Nc1nc(CSc2nc3ccccc3s2)nc(N2CCCCC2)n1", "inhibition": "3.2%"}
{"smiles": "CCCc1nc2ccccc2c(=O)n1/N=C/c1ccccc1O", "inhibition": "-1.9%"}
{"smiles": "CCOC(=O)c1ccc(N2C(=O)CC(Sc3nnc(C)s3)C2=O)cc1", "note": "(configuration not stated)", "inhibition": "-0.5%"}
{"smiles": "CC(C(=O)O)N1C(=O)CSc2ncccc21", "note": "(configuration not stated)", "inhibition": "2.4%"}
{"smiles": "COC(=O)c1cc(NC(=O)CN(c2ccc3c(c2)OCO3)S(C)(=O)=O)ccc1Cl", "inhibition": "1.7%"}
{"smiles": "COc1ccc(N/N=C(/N=Nc2nc(C)cc(=O)[nH]2)c2ccccc2)cc1", "inhibition": "3.7%"}
{"smiles": "COC(=O)c1ccccc1NC(=O)c1ccc(COc2ccc(C)c(C)c2)o1", "inhibition": "-0.1%"}
{"smiles": "CC(=O)N1CCN(S(=O)(=O)c2cccc(C(=O)NC3CCCc4ccccc43)c2)CC1", "note": "(configuration not stated)", "inhibition": "0%"}
{"smiles": "Cc1ccccc1OCC(=O)Nc1cccc(NC(=O)c2ccco2)c1", "inhibition": "1.8%"}
{"smiles": "Cc1ccc(Cl)cc1NC(=O)CSC(N)=O", "inhibition": "-3%"}
{"smiles": "C=CCn1c(-c2cccs2)nc2nc3ccccc3nc21", "inhibition": "-2.3%"}
{"smiles": "O=S(=O)(CCc1nc2ccccc2o1)c1ccc(Cl)c(Cl)c1", "inhibition": "-2.2%"}
{"smiles": "CC(=O)C(C)Oc1ncn(-c2ccccc2)n1", "note": "(configuration not stated)", "inhibition": "-3%"}
{"smiles": "CN(C)c1ccc(-c2nnc(-c3ccc(S(=O)(=O)C(F)F)cc3)o2)cc1", "inhibition": "-2%"}
{"smiles": "FC(F)(F)c1cccc(NC(=S)N2CCN(c3cccc(C(F)(F)F)c3)CC2)c1", "inhibition": "-4.7%"}
{"smiles": "CC(=O)COc1ncn(-c2ccccc2)n1", "inhibition": "0.2%"}
{"smiles": "O=c1cc(N2CCc3ccccc3C2)[nH]c(=O)n1C1CCCCC1", "inhibition": "8.4%"}
{"smiles": "CCOc1cc(/C=N/n2cnnc2)cc(Br)c1O", "inhibition": "-0.7%"}
{"smiles": "COc1ccc(CN2CCOCC2)cc1", "inhibition": "1.5%"}
{"smiles": "Cc1cnc(NC(=O)c2ccc3c(c2)C(=O)N(Cc2ccco2)C3=O)s1", "inhibition": "-1.3%"}
{"smiles": "NC(=O)NC(=O)CSc1nc(-c2ccccc2)c(-c2ccccc2)n1CC1CCCO1", "note": "(configuration not stated)", "inhibition": "3.8%"}
{"smiles": "CC1(C)Cc2c(C#N)c(SCc3ccccc3)nc(N3CCOCC3)c2CO1", "inhibition": "1.1%"}
{"smiles": "Cc1cccc(/C(N)=N/OC(=O)CCCN2C(=O)c3ccccc3C2=O)c1", "inhibition": "1.9%"}
{"smiles": "CN(C)c1nc(SCc2ccccc2Cl)nc2c1CCCC2", "inhibition": "-0.7%"}
{"smiles": "C=C(C)CN1C(=O)C(O)(CC(=O)c2ccc3c(c2)OCCO3)c2ccccc21", "note": "(configuration not stated)", "inhibition": "1.5%"}
{"smiles": "CN1CCN(c2nc(-c3ccccc3)nc3c2oc2ccccc23)CC1", "inhibition": "1.5%"}
{"smiles": "O=C1c2ccccc2-c2c1nc1c([n+]2[O-])CCCC1", "inhibition": "-5.1%"}
{"smiles": "COc1ccc(S(=O)(=O)N(C)CC(=O)Nc2ccccc2C(F)(F)F)cc1OC", "inhibition": "-1.6%"}
{"smiles": "O=C1CCC(=O)N1c1nc2nc(-c3ccccc3)cc(=O)n2[nH]1", "inhibition": "-1.6%"}
{"smiles": "CCc1ccc(Nc2ncccc2C#N)cc1", "inhibition": "1.1%"}
{"smiles": "Clc1ccc(/C=N/NC(=Nc2ccccc2)c2ccccn2)c(Cl)c1", "inhibition": "1.5%"}
{"smiles": "COc1cccc(OC)c1C(=O)Nc1cc(C)on1", "inhibition": "-2.4%"}
{"smiles": "CC(C)(C)NC(=O)C1Cc2ccccc2CN1C(=O)Nc1cccc(Cl)c1", "note": "(configuration not stated)", "inhibition": "3.6%"}
{"smiles": "Fc1ccc(C2=Nn3c(Cc4ccccc4F)nnc3SC2)cc1", "inhibition": "1.3%"}
{"smiles": "CCn1c(-c2ccccc2)c[nH]c1=S", "inhibition": "-1.3%"}
{"smiles": "Cc1ccc2c(c1Br)/C(=N/N1C(=O)c3ccccc3C1=O)C(=O)N2", "inhibition": "-3.6%"}
{"smiles": "CN=C(NC)SC1CC(=O)N(c2ccccc2)C1=O", "note": "(configuration not stated)", "inhibition": "3.9%"}
{"smiles": "CCC(C)NC(=O)CSc1nnc(-c2cc(-c3cccs3)nc3ccccc23)o1", "note": "(configuration not stated)", "inhibition": "-1.3%"}
{"smiles": "COc1cc(OC)cc(C(=O)Nc2nc3ccccc3[nH]2)c1", "inhibition": "-1%"}
{"smiles": "CCNc1nc(NCC)nc(OCCOC(=O)COc2ccc(Cl)cc2Cl)n1", "inhibition": "-2.4%"}
{"smiles": "O=C(COc1ccc(F)cc1)c1ccc2c(c1)CCCC2", "inhibition": "-2.8%"}
{"smiles": "O=C(CN1CCN(c2cccc(C(F)(F)F)c2)CC1)Nc1cccc(C(F)(F)F)c1", "inhibition": "-3.2%"}
{"smiles": "COc1ccc(-c2sc(NC(=O)c3ccc(C)cc3)nc2-c2ccc([N+](=O)[O-])cc2)cc1", "inhibition": "0.2%"}
{"smiles": "O=C1c2ccccc2C(=O)N1SC1CCCCC1", "inhibition": "-1.8%"}
{"smiles": "CCCS(=O)(=O)N1CCCC(C(=O)NCCN(Cc2ccccc2)C(C)C)C1", "note": "(configuration not stated)", "inhibition": "-0.7%"}
{"smiles": "CN1CC(=O)NC1=NC(=O)c1ccc(Cl)c(S(=O)(=O)N2CCCCCC2)c1", "inhibition": "-1.1%"}
{"smiles": "CC(=O)N1CCc2cc(NS(=O)(=O)c3cccs3)ccc21", "inhibition": "-1.2%"}
{"smiles": "COC(=O)c1ccc(N2C(=O)CC(N(C)CCc3ccc(OC)c(OC)c3)C2=O)cc1", "note": "(configuration not stated)", "inhibition": "66% (active)"}
{"smiles": "O=C(CSc1ccccn1)N1CCN(C(=O)CSc2ccccn2)CC1", "inhibition": "0.4%"}
{"smiles": "CCC(C)NC(=O)Cn1cccc1C(=O)c1ccccc1", "note": "(configuration not stated)", "inhibition": "-0.2%"}
{"smiles": "COc1ccc2c(c1OC)C(=O)N(c1cccc(C)c1)C2=O", "inhibition": "1.1%"}
{"smiles": "CCCCOCCCNC(=O)N[C@H](C(=O)OC)C(C)C", "inhibition": "-2.9%"}
{"smiles": "O=C1CCCCC1C(Nc1ccc(Cl)cc1)c1ccccc1", "note": "(configuration not stated)", "inhibition": "1.3%"}
